# Results published in the supplement of paper PMC11732987, “Enantioselective OTUD7B fragment discovery through chemoproteomics screening and high-throughput optimisation” (Communications Chemistry, 2025).
# Values without a mark were called inactive.
# How the values were obtained:
# Test in all cases: log2 ratio of Biotin-Ahx-Ub-VS probe labelling (fragment/DMSO); higher = less target engagement (more negative = stronger competition), active = hit call of the paper (q ≤ 0.05, log2 ratio ≤ -1)
# Conditions in all cases: compound concentration: 200 uM; treatment time: 3 h
# OTUD6B = target: T1, OTUD6B (UniProt Q8N6M0)
# T1 sequence (whole entry): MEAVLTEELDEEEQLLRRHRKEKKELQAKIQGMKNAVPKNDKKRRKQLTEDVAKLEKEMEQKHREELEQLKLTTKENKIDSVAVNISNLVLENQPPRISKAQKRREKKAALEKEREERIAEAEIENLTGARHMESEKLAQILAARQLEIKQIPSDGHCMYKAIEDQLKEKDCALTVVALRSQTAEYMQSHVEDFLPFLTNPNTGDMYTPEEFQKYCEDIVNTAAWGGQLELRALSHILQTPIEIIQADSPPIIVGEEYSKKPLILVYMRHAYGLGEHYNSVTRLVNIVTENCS
# Procedure, shortened: (§1)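 Lysate from HEK293T cells, 495 µg per sample in Tris/CHAPS/IGEPAL buffer with protease inhibitors, was treated for 3 h in triplicate with fragment at 200 µM or vehicle. Biotin-Ahx-Ub-VS was next added at 0.5 µM final for 1 h. The labelled DUBs were enriched with NeutrAvidin, digested with LysC and trypsin, and run by diaPASEF LC-MS/MS, with values given as average log2 fragment/vehicle ratios by unpaired t-test on global-median-normalised Spectronaut quantities of proteins with ≥2 unique peptides.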
# OTUD7B = target: T2, OTUD7B (UniProt Q6GQQ9)
# T2 sequence (whole entry): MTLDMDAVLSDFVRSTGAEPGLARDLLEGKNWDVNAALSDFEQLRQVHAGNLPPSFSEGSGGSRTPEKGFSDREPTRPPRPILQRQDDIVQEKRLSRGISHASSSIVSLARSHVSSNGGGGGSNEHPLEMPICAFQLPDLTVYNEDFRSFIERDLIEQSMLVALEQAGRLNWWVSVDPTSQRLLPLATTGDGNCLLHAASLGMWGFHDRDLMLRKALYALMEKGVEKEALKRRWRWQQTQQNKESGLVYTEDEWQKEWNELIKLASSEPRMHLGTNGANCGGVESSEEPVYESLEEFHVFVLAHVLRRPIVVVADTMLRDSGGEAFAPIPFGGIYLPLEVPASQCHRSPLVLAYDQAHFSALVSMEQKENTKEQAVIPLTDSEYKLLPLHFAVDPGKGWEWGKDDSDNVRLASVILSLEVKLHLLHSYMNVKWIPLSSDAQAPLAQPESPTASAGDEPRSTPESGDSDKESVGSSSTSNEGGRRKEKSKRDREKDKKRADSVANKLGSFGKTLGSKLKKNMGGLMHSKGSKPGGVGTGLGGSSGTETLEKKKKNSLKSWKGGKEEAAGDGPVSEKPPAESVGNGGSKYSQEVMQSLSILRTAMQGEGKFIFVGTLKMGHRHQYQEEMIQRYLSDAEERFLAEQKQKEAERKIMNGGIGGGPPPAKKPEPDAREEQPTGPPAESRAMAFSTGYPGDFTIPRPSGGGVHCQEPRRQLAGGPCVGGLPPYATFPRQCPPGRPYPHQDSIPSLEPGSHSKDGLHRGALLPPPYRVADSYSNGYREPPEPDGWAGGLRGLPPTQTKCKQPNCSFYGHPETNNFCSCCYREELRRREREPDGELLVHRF
# Procedure, shortened: as §1
# PRPF8 = PRPF8 (UniProt Q6P2Q9)
# Procedure, shortened: as §1
# PSMD7 = target: T3, PSMD7 (UniProt P51665)
# T3 sequence (whole entry): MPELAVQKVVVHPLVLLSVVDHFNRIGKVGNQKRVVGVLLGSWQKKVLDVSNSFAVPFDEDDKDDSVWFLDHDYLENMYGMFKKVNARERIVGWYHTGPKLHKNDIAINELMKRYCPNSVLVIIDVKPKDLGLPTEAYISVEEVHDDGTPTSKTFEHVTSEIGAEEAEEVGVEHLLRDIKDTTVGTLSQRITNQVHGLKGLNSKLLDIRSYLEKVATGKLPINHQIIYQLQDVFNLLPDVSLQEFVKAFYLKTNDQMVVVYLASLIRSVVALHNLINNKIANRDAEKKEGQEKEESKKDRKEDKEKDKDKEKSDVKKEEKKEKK
# Procedure, shortened: as §1
# UCHL1 = UCHL1 (UniProt P09936)
# Chain of UCHL1 (P09936 whole entry, looked up): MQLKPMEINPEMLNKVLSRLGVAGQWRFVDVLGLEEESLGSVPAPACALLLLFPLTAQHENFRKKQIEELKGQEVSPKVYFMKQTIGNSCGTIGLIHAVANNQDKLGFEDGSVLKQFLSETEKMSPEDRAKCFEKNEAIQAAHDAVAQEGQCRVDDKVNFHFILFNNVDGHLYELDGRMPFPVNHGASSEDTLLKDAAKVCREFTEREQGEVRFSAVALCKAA
# Procedure, shortened: as §1
# UCHL3 = target: T4, UCHL3 (UniProt P15374)
# T4 sequence (whole entry): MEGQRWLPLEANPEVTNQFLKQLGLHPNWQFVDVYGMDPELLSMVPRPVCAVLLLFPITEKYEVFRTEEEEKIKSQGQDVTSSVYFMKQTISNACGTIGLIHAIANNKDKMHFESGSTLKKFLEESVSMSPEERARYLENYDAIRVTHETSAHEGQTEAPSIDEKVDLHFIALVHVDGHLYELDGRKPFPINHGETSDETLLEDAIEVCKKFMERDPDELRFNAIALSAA
# Procedure, shortened: as §1
# UCHL5 = target: T5, UCHL5 (UniProt Q9Y5K5)
# T5 sequence (whole entry): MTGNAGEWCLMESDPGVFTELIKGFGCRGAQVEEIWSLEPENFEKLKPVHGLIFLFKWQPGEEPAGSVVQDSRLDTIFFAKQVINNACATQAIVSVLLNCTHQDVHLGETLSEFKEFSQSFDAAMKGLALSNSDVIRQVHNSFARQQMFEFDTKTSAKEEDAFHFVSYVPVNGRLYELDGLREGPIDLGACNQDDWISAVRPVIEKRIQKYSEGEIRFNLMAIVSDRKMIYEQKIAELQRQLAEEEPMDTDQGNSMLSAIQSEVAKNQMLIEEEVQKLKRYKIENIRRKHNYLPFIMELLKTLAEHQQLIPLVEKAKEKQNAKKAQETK
# Procedure, shortened: as §1
# USP10 = USP10 (UniProt Q14694)
# Chain of USP10 (Q14694 whole entry): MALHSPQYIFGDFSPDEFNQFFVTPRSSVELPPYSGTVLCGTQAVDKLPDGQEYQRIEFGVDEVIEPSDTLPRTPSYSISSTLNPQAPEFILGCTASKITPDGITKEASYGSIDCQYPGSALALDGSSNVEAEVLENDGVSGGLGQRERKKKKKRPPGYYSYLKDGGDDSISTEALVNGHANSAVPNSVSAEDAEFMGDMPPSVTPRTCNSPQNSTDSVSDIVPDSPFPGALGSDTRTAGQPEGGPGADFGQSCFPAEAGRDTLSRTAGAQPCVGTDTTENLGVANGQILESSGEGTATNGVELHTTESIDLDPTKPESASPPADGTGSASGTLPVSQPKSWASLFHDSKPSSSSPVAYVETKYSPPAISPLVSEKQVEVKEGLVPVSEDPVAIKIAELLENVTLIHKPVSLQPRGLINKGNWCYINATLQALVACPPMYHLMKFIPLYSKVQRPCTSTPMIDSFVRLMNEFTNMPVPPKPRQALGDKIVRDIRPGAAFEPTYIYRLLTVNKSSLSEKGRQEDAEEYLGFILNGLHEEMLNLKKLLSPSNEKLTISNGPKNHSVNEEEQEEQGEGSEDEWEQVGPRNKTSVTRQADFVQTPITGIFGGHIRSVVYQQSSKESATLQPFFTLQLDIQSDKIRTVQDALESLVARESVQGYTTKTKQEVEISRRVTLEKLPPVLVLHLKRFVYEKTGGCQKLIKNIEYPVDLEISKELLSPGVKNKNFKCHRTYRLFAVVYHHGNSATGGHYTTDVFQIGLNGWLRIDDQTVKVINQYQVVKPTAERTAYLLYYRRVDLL
# Procedure, shortened: as §1
# USP15 = target: T6, USP15 (UniProt Q9Y4E8)
# T6 sequence (whole entry): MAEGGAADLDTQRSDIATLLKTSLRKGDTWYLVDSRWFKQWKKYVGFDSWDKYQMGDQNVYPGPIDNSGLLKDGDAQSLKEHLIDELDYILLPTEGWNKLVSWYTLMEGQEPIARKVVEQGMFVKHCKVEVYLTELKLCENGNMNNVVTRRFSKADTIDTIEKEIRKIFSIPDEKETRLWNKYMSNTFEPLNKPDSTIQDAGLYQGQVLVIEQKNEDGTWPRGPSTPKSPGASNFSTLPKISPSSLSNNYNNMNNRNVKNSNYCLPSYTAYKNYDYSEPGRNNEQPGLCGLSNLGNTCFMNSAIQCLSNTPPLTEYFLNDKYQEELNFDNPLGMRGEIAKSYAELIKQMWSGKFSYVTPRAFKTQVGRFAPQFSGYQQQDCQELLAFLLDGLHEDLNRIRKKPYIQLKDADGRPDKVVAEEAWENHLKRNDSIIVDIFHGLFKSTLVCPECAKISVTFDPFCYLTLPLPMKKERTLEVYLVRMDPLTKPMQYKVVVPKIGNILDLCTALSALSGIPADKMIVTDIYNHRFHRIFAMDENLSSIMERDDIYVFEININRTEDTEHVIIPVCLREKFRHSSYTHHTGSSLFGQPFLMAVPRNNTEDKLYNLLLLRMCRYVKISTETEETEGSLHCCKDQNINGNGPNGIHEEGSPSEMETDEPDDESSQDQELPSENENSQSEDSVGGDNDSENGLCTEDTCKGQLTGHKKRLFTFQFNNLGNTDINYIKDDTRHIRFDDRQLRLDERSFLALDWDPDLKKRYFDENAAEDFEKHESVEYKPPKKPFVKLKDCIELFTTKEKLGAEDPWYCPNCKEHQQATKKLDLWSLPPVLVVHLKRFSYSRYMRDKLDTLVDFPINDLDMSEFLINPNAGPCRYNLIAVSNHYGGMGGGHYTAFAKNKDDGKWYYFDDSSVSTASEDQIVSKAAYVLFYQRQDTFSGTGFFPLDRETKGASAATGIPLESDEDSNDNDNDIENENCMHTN
# Procedure, shortened: as §1
# USP16 = USP16 (UniProt Q9Y5T5)
# Chain of USP16 (Q9Y5T5 whole entry, looked up): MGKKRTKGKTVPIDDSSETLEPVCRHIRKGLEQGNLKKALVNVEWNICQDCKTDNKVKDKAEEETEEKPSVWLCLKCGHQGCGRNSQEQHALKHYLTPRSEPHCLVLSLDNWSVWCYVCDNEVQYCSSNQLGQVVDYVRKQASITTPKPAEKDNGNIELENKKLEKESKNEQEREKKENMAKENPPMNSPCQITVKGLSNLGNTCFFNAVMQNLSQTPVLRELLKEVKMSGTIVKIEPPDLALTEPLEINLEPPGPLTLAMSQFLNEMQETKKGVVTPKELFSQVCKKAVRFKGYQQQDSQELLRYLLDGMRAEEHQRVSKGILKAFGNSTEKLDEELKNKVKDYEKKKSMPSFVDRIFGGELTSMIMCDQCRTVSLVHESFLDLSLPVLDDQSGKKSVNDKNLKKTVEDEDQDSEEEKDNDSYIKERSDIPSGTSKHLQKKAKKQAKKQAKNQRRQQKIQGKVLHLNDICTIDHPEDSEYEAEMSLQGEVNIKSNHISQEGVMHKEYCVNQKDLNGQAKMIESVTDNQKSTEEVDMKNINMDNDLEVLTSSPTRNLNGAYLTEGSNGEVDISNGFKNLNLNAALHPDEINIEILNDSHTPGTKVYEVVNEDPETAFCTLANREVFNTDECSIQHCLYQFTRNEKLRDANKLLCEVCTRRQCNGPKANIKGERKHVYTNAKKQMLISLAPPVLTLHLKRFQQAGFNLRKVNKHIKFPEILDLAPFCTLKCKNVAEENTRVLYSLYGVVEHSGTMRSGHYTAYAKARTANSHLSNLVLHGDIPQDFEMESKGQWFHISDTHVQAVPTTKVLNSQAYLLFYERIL
# Procedure, shortened: as §1
structure (smiles),measurement,setting,value
O=C(CCl)N1CCOCC1C1CC1 (stereo not given),log2 ratio of Biotin-Ahx-Ub-VS probe labelling,OTUD6B,-0.211
same,log2 ratio of Biotin-Ahx-Ub-VS probe labelling,OTUD7B,-0.512
same,log2 ratio of Biotin-Ahx-Ub-VS probe labelling,PRPF8,-0.182
same,log2 ratio of Biotin-Ahx-Ub-VS probe labelling,PSMD7,-0.142
same,log2 ratio of Biotin-Ahx-Ub-VS probe labelling,UCHL1,-1.92 (active)
same,log2 ratio of Biotin-Ahx-Ub-VS probe labelling,UCHL3,0.225
same,log2 ratio of Biotin-Ahx-Ub-VS probe labelling,UCHL5,-0.257
same,log2 ratio of Biotin-Ahx-Ub-VS probe labelling,USP10,-0.0983
same,log2 ratio of Biotin-Ahx-Ub-VS probe labelling,USP15,-0.122
same,log2 ratio of Biotin-Ahx-Ub-VS probe labelling,USP16,-0.345
